We go through 40 molecules from PubChem BioAssay (NCATS).

Where “and” joins values, the source holds several entries; their conditions need not be identical. Equal entries are not always repeated. Inconclusive results are not listed. More than one record can exist for a structure, and the calls need not agree. Calls of active or inactive are those of the source. Calls come from the whole dose curve; as a rule, active = well fitted cell-killing curve with a large enough effect; inconclusive = small, poorly fitted or top-dose-only effect, or effect the other way; inactive = no such curve, though single readings can be large or run the other way.
Potency is the fitted concentration of half-maximal effect.

A short description of this test: Viability qHTS for spleen associated tyrosine kinase inhibitor (SYKi) drug resistant MV4-11 cells (AID 1963824). Note: nearly all actives have a fitted effect of over 35% in size. The following applies: SYKi-resistant MV4-11 viability, CellTiter-Glo, 72 h; series mostly up to 45 µM; viability, % of control: at the top concentration. A digest of the protocol:
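SYK-inhibitor-resistant MV4-11 AML cells were seeded at 500 per well onto compound and cultured 72 hours (37 °C, 5% CO2). CellTiter-Glo was then added, and after 10 min at room temperature, luminescence gave viability.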
A general note: In qHTS, concentration-response curves come from the screen itself.
Regarding `CN1CCN(c2ccc(C(=O)Nc3n[nH]c4ccc(Cc5cc(F)cc(F)c5)cc34)c(NC3CCOCC3)c2)CC1`, the Potency was 326 nM (active) and 372 nM (active) and 411 nM (active). Still for that read-out and setting: the value for `O=C(O)c1ccc2c(c1)nc(Nc1cccc(Cl)c1)c1ccncc12` was 1.64 µM (active) and 1.66 µM (active).

Consider `CN1C2CCC1CC(OC(=O)C(CO)c1ccccc1)C2` (stereo not given), for which the “viability, % of control” value is 99.4% (inactive). Consider `CCCCS(=N)(=O)CCC(N)C(=O)O` (stereo not given), for which the Potency was 17.1 µM (active). On to `Clc1ccc2c(c1)C(N1CCNCC1)=Nc1ccccc1O2`, for which the Potency was 13.3 µM (active) and inactive. In the case of `Fc1ccc(CNc2ncnc3ccc(F)cc23)cc1`, the Potency was 1.84 µM (active). Still for that read-out and setting: the value for `O=C1NC(=O)C(c2cnc3ccccn23)=C1c1cn2c3c(cccc13)CN(C(=O)N1CCOCC1)CC2` was 0.092 µM (active). Same read-out and setting: the value for `CO[C@@H]1C(N(C)C(=O)c2ccccc2)C[C@H]2O[C@]1(C)n1c3ccccc3c3c4c(c5c6ccccc6n2c5c31)C(=O)NC4=O` (stereo not given in full) was 0.332 µM (active); that for `CC(C)(C)c1cc(C(C)(C)C)c(NC(=O)c2c[nH]c3ccccc3c2=O)cc1O` was 7.42 µM (active).

With `CC(C)c1cc(-c2n[nH]c(=O)n2-c2ccc3c(ccn3C)c2)c(O)cc1O`, the Potency is 11.6 nM (active) and 16.6 nM (active).

For the molecule `Cc1ccc(C(=O)Nc2cccc(C(F)(F)F)c2)cc1-c1ccc2nc(NCCN3CCOCC3)ncc2c1`, the Potency was 366 nM (active) and 742 nM (active). On the same count and under the same terms, the value for `COc1ccc(-c2oc3c(CC=C(C)C)c(O)cc(O)c3c(=O)c2O)cc1` was 13.2 µM (active); that for `Cc1ccc(F)c(NC(=O)Nc2ccc(-c3cccc4[nH]nc(N)c34)cc2)c1` was 0.0231 µM (active). The same measure, in the same setting: the value for `COCCCOc1cc(C[C@@H](C[C@H](N)[C@@H](O)C[C@H](C(=O)NCC(C)(C)C(N)=O)C(C)C)C(C)C)ccc1OC` was 168 nM (active) and 5.9 µM (active); that for `Clc1ccccc1C(c1ccccc1)(c1ccccc1)n1ccnc1` was 5.25 µM (active); that for `C=CC(=O)Nc1ccc2ncnc(Nc3ccc(OCc4cccc(F)c4)c(Cl)c3)c2c1` was 2.31 µM (active) and 4.68 µM (active). The same measure, in the same setting: the result for `O=c1c(O)c(-c2ccc(O)c(O)c2)oc2cc(O)cc(O)c12` reads “inactive and 16.4 µM (active)”. For `CCCc1cc(C(N)=S)ccn1`, the “viability, % of control” value was 79.7% (inactive). Take `CC(=O)Nc1ccc([C@H](C)C(=O)Nc2ncc(C(C)C)s2)cc1`: the Potency is 4.61 µM (active). For the molecule `Nc1nc(Nc2ccc(S(N)(=O)=O)cc2)nn1C(=O)c1c(F)cccc1F`, the Potency was 1.03 µM (active) and 1.48 µM (active). On the same count and under the same terms, the result for `CC(C)C[C@H](NC(=O)CNC(=O)c1cc(Cl)ccc1Cl)B1OC(=O)CC(CC(=O)O)(C(=O)O)O1` (stereo not given in full) reads 0.118 µM (active); that for `CNC(=O)c1ccc2c(C(=Nc3cccc(CN(C)C)c3)c3ccccc3)c(O)[nH]c2c1`, 5.8 µM (active) and 3.72 µM (active). Still for that read-out and setting: the value for `C[C@H]1COC2=C1C(=O)C(=O)c1c2ccc2c1CCCC2(C)C` was 5.25 µM (active). On the same count and under the same terms, the result for `O=C(c1ccc(F)cc1)N1CCC[C@H](c2nc(-c3ccc(F)cc3)no2)C1` reads 11.8 µM (active); that for `CC(=O)NC(C)c1ccc(Oc2ccc(OC(C)C)cc2)cc1` (stereo not given), 10.8 µM (active). As for `COc1c2occc2cc2ccc(=O)oc12`, the “viability, % of control” value was 73.7% (inactive).

Take `COc1ccc(-n2nc(C(N)=O)c3c2C(=O)N(c2ccc(N4CCCCC4=O)cc2)CC3)cc1`: the “viability, % of control” value is 76.7% (inactive). The same measure, in the same setting: the result for `O=C(O)CCCCCC(=O)NN=C1CCCC1` reads 108% (inactive). Consider `Cc1cc2c(F)c(Oc3ncnn4cc(OC[C@@H](C)O)c(C)c34)ccc2[nH]1`, for which the Potency was 9.34 µM (active). Still for that read-out and setting: the value for `O=C(O)CCNC(=O)c1ccc(N=Nc2ccc(O)c(C(=O)O)c2)cc1` was “inactive”; that for `CNC(=O)[C@H](Cc1ccccc1)NC(=O)[C@H](CC(C)C)[C@H](CSc1cccs1)C(=O)NO` was 2.95 µM (active); that for `N#Cc1ccnc(Nc2cc(C3CCN(C4COC4)CC3)cc(N3CCC(F)(F)C3)n2)c1` was 2.06 µM (active) and 235 nM (active). Still for that read-out and setting: the result for `Cc1cc([C@@H](C)Nc2ccccc2C(=O)O)c2nc(N3CCOCC3)cc(=O)n2c1` reads 7.08 µM (active) and 5.25 µM (active).

For `O=C1CCCC2=C1C(c1[nH]ncc1Cl)N=C(Nc1nc3ccccc3o1)N2` (stereo not given), the Potency is 14.6 µM (active) and 13.2 µM (active).

`CCN1CCN(c2ccc(Nc3cc(N(C)C(=O)Nc4c(Cl)c(OC)cc(OC)c4Cl)ncn3)cc2)CC1`: the Potency was 1.86 µM (active). Still for that read-out and setting: the value for `Cc1nc(Nc2n[nH]c3c2CN(C(=O)N[C@H](CN(C)C)c2ccccc2)C3(C)C)c2sccc2n1` was 0.0118 µM (active); that for `CC(=O)CC(c1ccccc1)c1c(O)c2ccccc2oc1=O` (stereo not given) was “inactive”. Take `CCc1ccc(C(=O)Nc2cc(CN3CCN(C)CC3)cc(C(F)(F)F)c2)cc1C#Cc1cnc2ccnn2c1`: the Potency was 3.66 µM (active) and 1.84 µM (active). The same measure, in the same setting: the result for `CON(C)C(=O)N1N=C(c2cc(F)ccc2F)S[C@@]1(CCCN)c1ccccc1` reads 10.3 nM (active) and 3.3 nM (active); that for `N#CC1(c2ccc(NC(=O)c3cccnc3NCc3ccncc3)cc2)CCCC1`, 5.17 µM (active).
